Shown are actives, neighbours in structure and some others; about 1.5% of the full set was active somewhere.
Rin1-Abl PPI inh: human Rin1-Abl interaction inhibition. P00519+Q13671. hit rate 0.4% among 360,000. TR-FRET Rin1/Abl binding, biochemical. inhibition, % at 7.35 µM; in the data active = inhibition above about 5%, passing the limit was not always enough
sPLA2-III inh: Blocks human group III sPLA2 activity. QFRET BODIPY PC-A2 liposome hydrolysis, fluorescence. inhibition, % at 12.2 µM. hit rate 0.56% among 370,000. AID 743126;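 active = inhibition above mean plus 3 SD of compounds lying within the high and low control bounds, cut at about 19% in these data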;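 also: 0% = median of test compound wells and 100% = no enzyme DMSO wells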
AI-2 QS mod: modulates the Vibrio harveyi AI-2 quorum sensing system; hit rate 0.4% among 300,000; activity change, % at 7.5 µM; Vibrio harveyi JMH597 AI-2 luminescence/OD600 ratio, 9 h; hits give low values; strain lacks LuxN and CqsS sensors; 0 = neutral-control median; AID 2094; in the data active = activity change below about -75%, passing the limit was not always enough;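 also: luminescence divided by OD600 gain over 9 h not by final OD600 alone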
ARNT-TACC3 inh: disruptors of human ARNT/TACC3 interaction. inhibition, % at 9.99 µM. Q9Y6A5. AID 623870. hit rate 0.66% among 390,000. AlphaScreen His-ARNT PAS-B/GST-TACC3 binding, luminescence; TACC3 fragment carries E629A point mutation;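 active = mean inhibition of replicates at least 50% and at least half of replicates each reaching 50%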;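 also: 0% = complete ARNT plus TACC3 wells and 100% = ARNT alone without TACC3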
Starred values were filed as active, the others as inactive; / = no result shown; + = active, no number.

SMILES	Rin1-Abl PPI inh	sPLA2-III inh	AI-2 QS mod	ARNT-TACC3 inh
Cc1cc(NC(=O)CSc2nnc(-c3ccc(O)cc3)o2)no1	-3	-6	52	47*
Cc1nonc1C(=O)N/N=C/c1ccc(O)cc1O	-1	-15	-88*	66*
c1ccc(-c2csc(Nc3cccnc3)n2)nc1	-3	1	24	45*
S=C(N/N=C/c1ccc(Br)cc1)N1CCCCC1	1	3	-10	38*
CCN=c1scc(-c2ccc(F)cc2)n1/N=C/c1ccccn1	-3	-6	38	32
C(=N\Nc1nncn1/N=C/c1ccco1)/c1ccco1	-2	-5	29	64*
Cn1cccc1Cc1nnc(SCC(=O)N2CCOCC2)n1CCc1ccccc1	-1	-3	13	-1
Cc1cccc(-c2noc(Cc3ccc(Cl)cc3)n2)c1	2	-10	-64	-12
O=C(Nn1cc(C(=O)Nc2ccccc2F)c2ccccc2c1=O)c1cnccn1	0	-5	56	60*
Cn1c(=O)c2cc(S(=O)(=O)NCCC(=O)NCc3ccccc3Cl)ccc2n(C)c1=O	-2	-1	23	50*
COC(=O)c1c(NC(=O)c2ccc([N+](=O)[O-])o2)sc2c1CCN(C(C)C)C2	-3	0	-90*	4
CC(C)Oc1ccc(C2CC(=O)N(c3cccc(/C=C/C(=O)O)c3)C2=O)cc1 (stereo not drawn)	-1	-4	24	+
CC(C)NC(=O)N[C@@H]1CC[C@H](CCNS(=O)(=O)c2ccc(Cl)cc2)O[C@@H]1CO	/	/	/	0
COc1cc(OC)cc(C(=O)Nc2nnc(-c3cccnc3)o2)c1	2	5	32	62*
Nc1ccc(CCn2ccnc2)cc1	-1	-4	15	63*
O=C(Nc1ccccc1)Nc1ncc([N+](=O)[O-])s1	-4	-5	-86*	2
O=C(NC1CCCC1)c1ncn[nH]1	-3	0	14	22*
CCCC#Cc1ccc2c(c1)O[C@H](CN(C)C(=O)C1CC1)[C@H](C)CN([C@H](C)CO)S2(=O)=O	/	/	/	50*
Cc1cc(=O)n2[nH]c(-c3ccccc3)cc2n1	-2	1	23	1
O=C(C[C@H]1CC[C@@H]2[C@H](COC[C@@H](O)CN2Cc2cccc(C(F)(F)F)c2)O1)NCc1ccc(Cl)cc1	/	/	/	24
CC(=O)Nc1ccc(Nc2nc(C)c([N+](=O)[O-])c(Nc3ccccc3)n2)cc1	2	-5	7	-1
CO[C@H]1CN(C)C(=O)c2cc(NC(C)=O)ccc2OC[C@H](C)N(CCc2ccccc2)C[C@H]1C	/	/	/	4
C#CC[N+](C)(C)CCCCCCCC	5	7	4	-5
CCOc1ccc(NC(=O)NCc2ccccn2)cc1	0	2	27	-5
C[C@@H]1CN([C@H](C)CO)C(=O)c2cc(-c3ccccc3)cnc2O[C@H]1CN(C)C(=O)Cc1ccccc1	/	/	/	-3
SMILES	Rin1-Abl PPI inh	sPLA2-III inh	AI-2 QS mod	ARNT-TACC3 inh
O=C(O)COc1ccccc1/C=C1\SC(=S)N(NC(=O)c2ccccc2O)C1=O	0	-12	18	51*
CO[C@H]1CN(C)C(=O)c2cc(NC(=O)c3ccc(F)cc3)ccc2OC[C@H](C)NC[C@@H]1C	/	/	/	-7
O=C(C[C@@H]1CC[C@@H]2[C@H](COC[C@@H](O)CN2CC2CCOCC2)O1)NCC1CCCCC1	/	/	/	-2
CC=Cc1ccc2n(c1=O)C[C@H]1[C@H](CO)[C@@H](C(=O)NCC(F)(F)F)[C@@H]2N1C(C)=O (mixture of isomers)	/	/	/	-6
Cn1c(SCC(=O)NNC(=S)Nc2ccccc2)nnc1-c1ccccc1	2	14	29	-5
CCc1cccc2c(C(=O)COC(=O)c3ccc([N+](=O)[O-])s3)c[nH]c12	2	-27	-206*	/
Cc1ccc(CC(=O)N2CCN(c3cccc(C(F)(F)F)c3)CC2)cc1	0	6	7	/
Cc1noc(C)c1NC(=O)N(C)C[C@@H]1Oc2ccc(NC(=O)Cc3cn(C)c4ccccc34)cc2C(=O)N([C@@H](C)CO)C[C@H]1C	/	/	/	-19
OC[C@@H]1CN(Cc2ccccc2)C[C@H](n2cnc3c(NC4CC4)ncnc32)O1	2	-2	/	/
CO[C@H]1CN(C)C(=O)c2ccc(NC(=O)C3CC3)cc2OC[C@@H](C)N(C(=O)c2cccnc2)C[C@@H]1C	/	/	/	-5
COc1ccc(CC(=O)Nc2cc(C)ccc2O)cc1OC	0	-4	-78*	-4
CC(=O)N/N=C/c1cc(C(C)(C)C)cc(/C=N/NC(C)=O)c1O	-2	-17	15	62*
COc1ccc(CN(C)C[C@@H]2Oc3ccc(NC(=O)NC4CCCCC4)cc3CC(=O)N([C@H](C)CO)C[C@@H]2C)cc1	/	/	/	-5
CCOC(=O)Oc1ccc2c(=O)c(Oc3cc(C)cc(C)c3)coc2c1	2	-14	-44	-1
Cc1ccc(C2(C)NC(=O)N(CC(=O)NNC(=O)c3cc(C)oc3C)C2=O)cc1 (stereo not drawn)	2	5	-79*	-5
C[C@H]1c2cccc(O)c2C(=O)C2C(=O)C3(O)C(=O)C(C(N)=O)C(=O)[C@@H](N(C)C)[C@@H]3[C@@H](O)[C@@H]21 (stereo partly drawn)	6	18	/	34
CN(/C=C/c1c([N+](=O)[O-])c(=O)n(C)c(=O)n1C)c1ccccc1	-2	2	39	+
Cc1cc(NC(=O)CC(C)C)c(=O)n(Cc2c(F)cccc2Cl)c1	2	-1	19	8
COc1ccc(NC(=O)N(C)C[C@@H]2Oc3ncc(C#Cc4ccc(F)cc4)cc3C(=O)N([C@H](C)CO)C[C@@H]2C)cc1	/	/	/	0
O=C1/C(=C/c2ccc([N+](=O)[O-])cc2)Oc2cc(O)ccc21	-3	-10	-83*	-6
COc1ccc(NC(=O)[C@@H]2[C@@H]3C(=O)N(C4CCCCC4)C(=O)[C@@H]3C3c4ccccc4C=CN32)cc1 (stereo partly drawn)	0	-6	-2	12*
CC(CCC(C)C(C)(C)C)[C@@H]1CC[C@H]2C3C[C@H](OS(O)(=S)=S)[C@H]4C[C@H](OS(O)(=S)=S)[C@@H](OS(O)(=S)=S)C[C@]4(C)[C@H]3CC[C@]12C (stereo partly drawn) (tested in a mixture with another compound)	3	/	/	55*
C[C@@H]1CN([C@H](C)CO)C(=O)c2cc(NC(=O)C3CC3)ccc2O[C@H]1CN(C)C	/	/	/	49*
Cc1ccc(NC2=C/C(=N/S(=O)(=O)c3cccs3)c3ccccc3C2=O)cc1	0	-4	35	9
COC(=O)c1ccccc1NC1=C/C(=N\S(=O)(=O)c2ccc(C(=O)O)cc2)c2ccccc2C1=O	-1	/	55	72*
O=C(N/N=C/c1cc(Cl)cc([N+](=O)[O-])c1O)c1cccc(S(=O)(=O)N2CCOCC2)c1	-2	5	/	71*
Cc1cccc(OCC(=O)O/N=C(\N)c2ccccn2)c1C	-2	-4	-93*	-2
C[C@H](CO)N1C[C@H](C)[C@H](CN(C)Cc2ccc3c(c2)OCO3)Oc2ccc(NC(=O)Nc3ccc(F)cc3)cc2C1=O	/	/	/	12
O=C(C1CCCC1)N1CCCCN2[C@H](CO)[C@@H](c3ccc(C#CC4(O)CCCC4)cc3)[C@H]2C1	/	/	/	5
O=C(O)C[C@H]1CC[C@@H]2[C@H](COC[C@@H](O)CN2S(=O)(=O)c2ccc(F)cc2)O1	/	/	/	3

Assay outcomes as filed in PubChem BioAssay.
